Structures are written as SMILES. Out of some 69,000 compounds screened, about 420 (0.61%) showed an effect of 50% or more. The sample as a whole holds a higher share of strong results than the screen did.

For the assay, the target named is T1, Histidine--tRNA ligase (Leishmania infantum) (UniProt A4I591).
T1 sequence (whole entry): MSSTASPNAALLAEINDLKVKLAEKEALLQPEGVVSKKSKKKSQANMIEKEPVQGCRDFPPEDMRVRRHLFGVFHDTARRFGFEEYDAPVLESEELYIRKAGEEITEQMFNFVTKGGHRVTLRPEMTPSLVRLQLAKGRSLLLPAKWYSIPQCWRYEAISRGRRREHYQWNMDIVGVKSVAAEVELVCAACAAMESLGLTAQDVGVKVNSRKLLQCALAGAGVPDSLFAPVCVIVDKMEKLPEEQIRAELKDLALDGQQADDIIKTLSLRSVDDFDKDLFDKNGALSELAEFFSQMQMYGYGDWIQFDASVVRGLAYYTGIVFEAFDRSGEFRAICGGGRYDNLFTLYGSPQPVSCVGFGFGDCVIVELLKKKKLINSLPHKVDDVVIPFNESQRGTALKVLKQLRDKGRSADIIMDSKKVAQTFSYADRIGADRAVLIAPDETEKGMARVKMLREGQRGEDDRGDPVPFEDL
Nature of the assay: Leishmania infantum Histidine tRNA synthetase (LdHisRS). Type of assay: functional. The arrangement: scale not given: in the data most compounds retested in dose-response had high values. The settings on record: 30 µM.
Consider `CC(=O)Nc1ccc2nc(CN(C)Cc3snnc3C)ccc2c1`, for which the Percent Effect was found to be 61.2%. To `Cc1nn(-c2ccccc2)c2c1C(c1ccc(C(=O)O)cc1)CC(=O)N2` (configuration not stated) belongs 18.4%. Then `CS(=O)(=O)N1CCCC(Cc2ccnc3ccncc23)CC1` (configuration not stated), with 80.2%. To `CC(=O)N1CCN(c2ccccc2CNc2ccc3[nH]ncc3c2)CC1` belongs 57.5%; to `CC(=O)N1C[C@@H]2CC[C@H](C1)N(Cc1ccc(Cn3cccn3)cc1)C2`, 14.2%. Take `CSCCCN1C(=O)CC[C@H]2CN(Cc3ncc[nH]3)CC[C@H]21`: the Percent Effect is 1.33%. Then `O=C(C1CCC1)N1CCN(Cc2ccccc2F)[C@H]2CS(=O)(=O)C[C@H]21`, with 23.3%; and `COc1cccc(-c2n[nH]c3c2CN(C(=O)c2cc(C)n(C)n2)CC3)c1`, with 0%; and `O=C(N1CCOCC1)[C@@]12CCO[C@@H]1CCN(CC1CCCCC1)C2`, with -3.88%. To `CCCN(C(=O)c1ccc(-n2ccnn2)cc1)c1cccnc1` belongs 11.1%; to `CN(C)c1ncc(-c2c(-c3ccccc3)ncn2C(CO)C(=O)O)cn1` (configuration not stated), 72.8%; to `CC(=O)Nc1ccc2nc(CN(C)Cc3noc(C)n3)ccc2c1`, 18.4%.

For `CS(=O)(=O)N1CCO[C@@H]2CN(C(=O)N3CCOCC3)CC[C@@H]2C1`, the Percent Effect is 4.5%. Then `CS(=O)(=O)N1C[C@H]2CCCN(Cc3cccs3)[C@H]2C1`, with 5.26%; and `COCCN1C(=O)C[C@H]2[C@H]1CCN2C(=O)c1ccc[nH]1`, with 22.6%. Then `COc1cccc(C2CC(=O)Nc3nc(N)sc32)c1OC` (configuration not stated), with 91.4%. As to `Cc1ccc([C@@]2(O)CC[C@@H]3CN(S(=O)(=O)c4cn(C)nc4C)C[C@@H]32)cc1`, the Percent Effect came out at -15.8%. Then `O=C1CO[C@H]2CN(S(=O)(=O)c3ccccc3)C[C@H]2N1Cc1ccccc1`, with 25%. Then `CN1C[C@H](c2ccccc2)[C@H]2CN(C(=O)Cc3ccc(O)cc3)CC[C@H]21`, with 5.59%. To `CCOc1c(CNCCCn2ccnc2)cc(Cl)cc1OC` belongs 10%.

As to `CS(=O)(=O)N1C[C@H]2CCC[C@@]2(COc2ccccn2)C1`, the Percent Effect was 10.3%. Then `Cc1cccc(CN2C[C@@H]3CN(C(=O)c4ccnnc4)C[C@@H]3C2=O)c1`, with 28.6%; and `CCn1nc2c(cc1=O)CN(CC(=O)Nc1cc(C(C)C)no1)CC2`, with 21.2%; and `CCCn1nc2c(cc1=O)CN(CCCS(N)(=O)=O)CC2`, with 61.9%.

Regarding `O=S(=O)(c1cccnc1)N1C[C@@H]2CC[C@H](C1)N(Cc1ccccn1)C2`, the Percent Effect is 7.53%. To `CC(=O)Nc1ccc2nc(-c3nccn3C[C@@H]3CCCO3)ccc2c1` belongs 51.1%; to `CC(C)NC(=O)[C@@H]1C[C@@H]2CCN(Cc3ccoc3)C[C@H]2O1`, 17.3%.

As to `Cn1cc(C(C)(O)CNC(=O)c2cc(Br)cn2C)cn1` (configuration not stated), the Percent Effect was determined as 25.5%. As to `Cc1ccc(CN2C[C@@H]3C[C@H](C(=O)NCC4CC4)N(C)[C@@H]3C2)o1`, the Percent Effect was found to be 10.1%. Then `COc1ncc(-c2c(C#N)c(N)nc3c2CCc2[nH]ccc2-3)cn1`, with 95.7%. For `COc1ccccc1C1CC(=O)Nc2c1c(=O)[nH]n2C1CCCC1` (configuration not stated), the Percent Effect was 14.3%. Then `Cc1csc(CN(C)C(C)C(=O)N2CCc3ccccc3C2)n1` (configuration not stated), with 55.8%; and `O=C(c1cc(-c2ccco2)nc2c(Cl)cccc12)N1CC[C@H]2CNC[C@H]21`, with 40%; and `CCC(C)NS(=O)(=O)c1ccc(/C=C\c2onc(C)c2NC(C)=O)cc1` (configuration not stated), with 5.48%.

Turning to `COc1ccc(CN2CCO[C@@H]3C[C@@H](C(=O)NC(C)C)C[C@H]32)cc1`, the Percent Effect turned out to be 25%. Then `O=C(Nc1ccc(=O)n(Cc2ccccc2Cl)c1)C1CC1`, with 114%. In the case of `Cc1nc(CN2CCCC2c2noc(C3CC3)n2)nc2ccccc12` (configuration not stated), the Percent Effect turned out to be 42.2%.

`c1cc2nccc(CC3CCCN(Cc4ncc[nH]4)CC3)c2cn1` (configuration not stated): the Percent Effect is 50%. Then `CCn1cc(CNc2ccc(F)c(F)c2)cn1`, with 3.54%; and `O=C(NC1CC1)[C@@H]1CCO[C@@H]2CCN(CCc3ccccc3)C[C@@H]21`, with 15.1%; and `Cc1cc(N2CCC(Cc3ccccc3)CC2)ncn1`, with 21.4%. To `CN(C)C[C@H]1OC[C@@H]2CCN(S(=O)(=O)c3ccc(F)cc3)C[C@@H]21` belongs -4.59%.

Take `O=C(c1cnccn1)N1C[C@@H]2OCC(=O)N(CC3CCCCC3)[C@@H]2C1`: the Percent Effect was 25%.

Regarding `COc1ncccc1C(=O)N1CC[C@H]2C[C@@H](c3noc(C)n3)O[C@@H]2C1`, the Percent Effect came out at 46.1%.

With `O=C(NCC1CCCO1)c1nc2c(s1)CCCN2CC1CC1` (configuration not stated), the Percent Effect was 29.2%. To `Cc1ccncc1C(=O)N1C[C@H]2CN(CC3CCC3)C[C@@]2(C(=O)O)C1` belongs -1.64%. As for `O=C1CC(c2ccccc2)c2sc(C(=O)O)c(-c3ccccc3)c2N1` (configuration not stated), the Percent Effect was determined as 13%.

As for `COc1cccc(CNc2cc(C)nc(-c3ccncc3)n2)c1OC`, the Percent Effect amounted to 52%. To `CCC1CN(CC(=O)NCCN2CCCCC2)c2ccccc2S1` (configuration not stated) belongs 27.2%; to `COc1nccnc1-c1cc(NC2CCCC2)nc2[nH]ccc12`, 6.38%; to `COc1cccn(CC(=O)N2CCCC3(CCCO3)CC2)c1=O` (configuration not stated), 101%. To `Cc1cc(N2CCOCC2)ccc1NC(C)c1nc(C(C)(C)C)no1` (configuration not stated) belongs 28.3%. For `COc1cc(N2C[C@H]3CN(C(=O)c4cnccn4)C[C@H]3C2)ncn1`, the Percent Effect was 5.26%. To `CC(C)Oc1ncccc1CNC(=O)N1CCC1c1ccccc1` (configuration not stated) belongs 16.8%; to `O[C@]1(c2ccccn2)CC[C@@H]2CN(Cc3cccc4ncccc34)C[C@@H]21`, 27.8%; to `Clc1ccc(C2(CNC3=NCCN3)CC2)cc1`, 18.6%.

`CC(=O)N1CCO[C@@H]2CN(S(=O)(=O)c3ccc(F)cc3)CC[C@@H]2C1`: the Percent Effect stood at 17%.

The record behind these values is ChEMBL document CHEMBL3988442, “University of Dundee, Small-Polar-MMV Screening Library” (2021).
